Activity calls are given as the source filed them. Unless noted, how the calls were made is not given here.
Experiments:
[1] = HepG2 liver cancer cell viability effects, profiling panel, resazurin fluorescence, 24 h, PK04 Diversity Set (AID 1172); settings: higher = more signal; further: test concentration not given here
[2] = basal S. cerevisiae growth modulation, no modifier, primary screen, OD600, strain BY4716, 24 h, basal condition (AID 1173); settings: OD600, 24 h, higher = more signal, called active from +8 up or from −8 down
[3] = MM1S myeloma cell viability, profiling panel, resazurin fluorescence, basal, 24 h, PK04 Diversity Set (AID 1174); settings: higher = more signal, called active from +8 up or from −8 down;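 further: MM1S multiple myeloma cell line; test concentration not given here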
[4] = target: Dihydroorotate dehydrogenase (quinone), mitochondrial (Plasmodium falciparum (isolate 3D7)) (UniProt Q08210); assay: PfDHODH enzyme inhibitors, primary screen, biochemical, C-terminal His tag, absorbance 600 nm (AID 1175); settings: DCIP absorbance 600 nm, higher = more signal, called active from +8 up or from −8 down;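 further: recombinant parasite enzyme with a five histidine tag at its C terminus; test concentration not given here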
[5] = P. aeruginosa biofilm formation inhibitors, primary screen, strain PAO1, LB-PBS medium, absorbance 600 nm (AID 1176); further: test concentration not given here; settings: P. aeruginosa PAO1 growth/biofilm, A600, 12 h; higher = more signal
[6] = S. cerevisiae RM11-1a growth modifiers, primary screen, strain RM11-1a, OD600, basal, 24 h (AID 1177); settings: OD600, 24 h, higher = more signal, called active from +8 up or from −8 down;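 further: cultures grown under basal conditions with no added stressor; test concentration not given here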
[7] = E. coli acrAB mutant growth effects, primary screen, E. coli filamentation inducers, strain DRC39, OD650, 24 h (AID 1178); settings: higher = more signal, called active from +8 up or from −8 down;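 further: growth measured as culture turbidity by optical density at 650 nm; test concentration not given here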
[8] = E. coli acrAB mutant growth effects, primary screen, E. coli filamentation inducers, strain DRC39, OD650, 48 h (AID 1179);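 further: screen aims at cell division blockers that make cells filament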; settings: E. coli DRC39 delta-acrAB growth, higher = more signal, called active from +8 up or from −8 down
[9] = RPMI8226 myeloma cell viability, profiling panel, resazurin fluorescence, basal, 24 h, PK04 Diversity Set (AID 1180); settings: higher = more signal;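 further: RPMI8826 multiple myeloma cell line at 5000 cells per well; test concentration not given here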
[10] = target: E3 ubiquitin-protein ligase XIAP (Homo sapiens) (UniProt P98170); assay: XIAP binders, primary screen, biophysical, small-molecule microarray, fluorescence 635 nm (AID 1181); settings: small-molecule microarray binding, higher = more signal;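 further: score merges 667 nm emission and signal to noise over triplicate slides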
Sequence of E3 ubiquitin-protein ligase XIAP (Homo sapiens) (P98170 whole entry, looked up): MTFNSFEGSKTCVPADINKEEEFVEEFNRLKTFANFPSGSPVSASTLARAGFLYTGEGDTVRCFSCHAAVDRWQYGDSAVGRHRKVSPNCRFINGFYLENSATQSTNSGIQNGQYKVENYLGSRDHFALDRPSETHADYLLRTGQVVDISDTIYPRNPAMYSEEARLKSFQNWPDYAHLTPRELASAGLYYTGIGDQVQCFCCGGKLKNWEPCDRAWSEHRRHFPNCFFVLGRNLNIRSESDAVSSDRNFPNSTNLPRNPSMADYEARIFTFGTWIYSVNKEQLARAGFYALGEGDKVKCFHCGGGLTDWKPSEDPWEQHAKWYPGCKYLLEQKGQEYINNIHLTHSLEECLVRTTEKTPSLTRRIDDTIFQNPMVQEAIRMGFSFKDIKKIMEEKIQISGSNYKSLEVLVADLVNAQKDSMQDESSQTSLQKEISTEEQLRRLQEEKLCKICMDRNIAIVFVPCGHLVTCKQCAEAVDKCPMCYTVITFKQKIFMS

Sequence of Dihydroorotate dehydrogenase (quinone), mitochondrial (Plasmodium falciparum (isolate 3D7)) (Q08210 whole entry, looked up): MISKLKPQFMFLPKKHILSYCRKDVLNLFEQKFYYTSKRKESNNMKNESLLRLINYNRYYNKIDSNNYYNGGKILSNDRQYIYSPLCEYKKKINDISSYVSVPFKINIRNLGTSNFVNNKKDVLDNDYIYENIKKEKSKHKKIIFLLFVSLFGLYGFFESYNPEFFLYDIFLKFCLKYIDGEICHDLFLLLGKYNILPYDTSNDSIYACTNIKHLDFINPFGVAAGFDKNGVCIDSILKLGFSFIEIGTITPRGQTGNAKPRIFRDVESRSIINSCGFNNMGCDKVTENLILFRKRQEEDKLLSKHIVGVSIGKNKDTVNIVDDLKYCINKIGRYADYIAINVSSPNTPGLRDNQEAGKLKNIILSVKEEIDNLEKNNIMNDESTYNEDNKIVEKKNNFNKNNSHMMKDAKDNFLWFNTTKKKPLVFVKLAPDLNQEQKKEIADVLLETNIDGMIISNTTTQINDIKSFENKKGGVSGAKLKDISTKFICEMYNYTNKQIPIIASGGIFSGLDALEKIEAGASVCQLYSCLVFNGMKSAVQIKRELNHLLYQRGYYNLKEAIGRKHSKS

SMILES	z-score [1]	z-score [2]	z-score [3]	composite z-score [4]	z-score [5]	z-score [6]	z-score [7]	z-score [8]	z-score [9]	composite z-score [10]
CCN1C(=O)[C@H]2[C@H]3[C@H](O)[C@H](O)CC(=NOC[C@@H](O)COCc4ccco4)[C@H]3CC[C@H]2C1=O	-0.92	-0.54 (inactive)	-0.809 (inactive)	-0.164 (inactive)	-0.425 (inactive)	-0.178 (inactive)	-0.0557 (inactive)	0.322 (inactive)	-1.23	-0.0948
CC(=O)OC[C@H]1O[C@H](CC=NO[C@@H](C)c2cc(-c3c(C)cc(C)cc3C)no2)C=C[C@@H]1OC(C)=O	-0.583	0.493 (inactive)	-0.523 (inactive)	0.272 (inactive)	-1.17 (inactive)	0.142 (inactive)	0.165 (inactive)	0.105 (inactive)	0.138	-0.126
C[C@H]1CC[C@@H](C(=O)O)N[C@@H]1c1cccc(N2CCCC2=O)c1	0.672	-0.281 (inactive)	-0.0691 (inactive)	0.552 (inactive)	-0.163 (inactive)	0.765 (inactive)	0.968 (inactive)	0.215 (inactive)	-0.652	0.0909
CCOC(=O)[C@H](CC(C)C)NC(=O)CCC1CC(OC(=O)NCc2ccc3c(c2)OCO3)CC2(CCCC(COC(=O)NCc3ccccc3)O2)O1 (stereo not given in full)	1.32	0.918 (inactive)	0.624 (inactive)	-0.047 (inactive)	-0.282 (inactive)	1.26 (inactive)	0.533 (inactive)	-0.0559 (inactive)	0.836	0.0727
O=C1C2=CC[C@H]3C(=O)N(C4CCCCC4)C(=O)[C@H]3[C@H]2[C@H](O)[C@@H]2O[C@H]12	-3.76	-5.74 (inactive)	-7.88 (inactive)	-3.96 (inactive)	-0.2 (inactive)	-1.83 (inactive)	0.0488 (inactive)	-1.02 (inactive)	-4.05	0.0694
CON=C[C@@H](OC)[C@H](C)C=CCC(=O)OC	0.0392	-0.117 (inactive)	0.293 (inactive)	-0.241 (inactive)	0.0738 (inactive)	-0.557 (inactive)	-0.311 (inactive)	-2.25 (inactive)	-0.274	-0.162
CC(=O)OC[C@H]1O[C@H](C#CCCc2ccccc2)C=C[C@@H]1OC(C)=O	-0.403	-1.17 (inactive)	-0.841 (inactive)	-0.419 (inactive)	-0.0691 (inactive)	0.702 (inactive)	0.551 (inactive)	-0.406 (inactive)	-0.0728	-0.105
CCOC(=O)[C@H](Cc1ccccc1)NC(=O)CCC1CC(OC(=O)NCc2cccc3ccccc23)CC2(CCCC(COC(=O)NCC3CCCCC3)O2)O1 (stereo not given in full)	1.21	-0.424 (inactive)	1.43 (inactive)	-0.105 (inactive)	0.143 (inactive)	-0.104 (inactive)	-0.475 (inactive)	0.481 (inactive)	0.0833	0.0424
C[C@H]1CC[C@H]2C(=O)N[C@H](Cc3ccccc3)C(=O)N2[C@@H]1c1ccccc1	-0.69	-0.512 (inactive)	-0.322 (inactive)	0.868 (inactive)	-0.327 (inactive)	0.0033 (inactive)	0.718 (inactive)	0.295 (inactive)	-0.142	-0.24
CCN1C(C)=C(C(=O)OC)[C@@H](c2ccccc2)N2C(=O)[C@](O)(C(=O)OC)CC(C(C)=O)=C12	-0.0348	-1.38 (inactive)	0.136 (inactive)	-1.27 (inactive)	-0.242 (inactive)	-0.695 (inactive)	0.538 (inactive)	0.866 (inactive)	-0.11	0.0264
CCN1C(=O)[C@H]2[C@H]3[C@H](O)[C@H](O)CC(=NO[C@H](C)c4cn([C@@H]5COC[C@H]5O)nn4)[C@@H]3CC[C@H]2C1=O	-1.28	1.15 (inactive)	-0.917 (inactive)	0.871 (inactive)	1.46 (inactive)	0.539 (inactive)	0.319 (inactive)	-0.787 (inactive)	-0.767	-0.124
O=C(NCCC[N+]1=CC=NC1c1ccccc1)N1CCCc2nc(-c3ccc(Br)cc3)ccc21 (stereo not given)	0.0392	-2.72 (inactive)	-1.04 (inactive)	1.01 (inactive)	0.508 (inactive)	1.6 (inactive)	1.11 (inactive)	-0.493 (inactive)	-0.29	-0.105
C[C@@H](c1ccccc1)N1C(=O)[C@H]2[C@H]3[C@H](O)[C@H](O)CC(=NOC[C@@H](O)COCc4ccco4)[C@H]3CC[C@H]2C1=O	-0.259	-0.123 (inactive)	0.899 (inactive)	-0.222 (inactive)	0.118 (inactive)	-0.286 (inactive)	-0.501 (inactive)	-0.267 (inactive)	0.0536	-0.102
COc1ccc(COC(=O)NN=C2C[C@@H](O)[C@@H](O)[C@@H]3[C@@H]4C(=O)N(Cc5ccccc5)C(=O)[C@@H]4CC[C@@H]23)cc1	1.13	0.18 (inactive)	0.259 (inactive)	0.207 (inactive)	0.0335 (inactive)	0.325 (inactive)	0.918 (inactive)	0.935 (inactive)	1.12	-0.102
C[C@@H](c1ccccc1)N1C(=O)[C@H]2[C@H]3[C@H](O)[C@H](O)CC(=NNC(=O)OCc4ccccc4)[C@@H]3CC[C@H]2C1=O	-0.289	0.862 (inactive)	-0.465 (inactive)	-0.594 (inactive)	-0.155 (inactive)	-0.396 (inactive)	0.288 (inactive)	0.476 (inactive)	-0.158	-0.0749
CC(CCN1CCCc2nc(C)c(C)cc21)=NO[C@H](C)c1cn([C@@H]2COC[C@H]2O)nn1	-0.537	0.593 (inactive)	-0.144 (inactive)	-0.0105 (inactive)	-0.525 (inactive)	0.836 (inactive)	0.973 (inactive)	0.741 (inactive)	-1.6	0.0264
COc1ccc(O[C@H]2C=C[C@@H](c3ccccc3)O[C@@H]2CON=C(C)CCN2CCCc3nc(C)c(C)cc32)cc1	0.165	-0.855 (inactive)	-0.662 (inactive)	-0.752 (inactive)	0.699 (inactive)	-0.351 (inactive)	-0.321 (inactive)	-0.112 (inactive)	-0.164	2.22
CC(C)=CCCC(C)=CCON=C1C[C@@H](O)[C@@H](O)[C@@H]2[C@@H]3C(=O)N(Cc4ccc5c(c4)OCO5)C(=O)[C@@H]3CC[C@H]12	0.659	0.522 (inactive)	-0.503 (inactive)	-0.108 (inactive)	0.437 (inactive)	1.01 (inactive)	0.454 (inactive)	0.0551 (inactive)	-0.402	-0.144
COCC#Cc1ccc([C@@H]2N[C@H](C(=O)O)CC[C@H]2C)cc1	-0.041	-1.71 (inactive)	0.525 (inactive)	-1.53 (inactive)	0.143 (inactive)	-2.45 (inactive)	0.966 (inactive)	-0.94 (inactive)	-0.293	-0.416
CC(C)(C)N1C(=O)[C@H]2[C@H]3[C@H](O)[C@H](O)CC(=NNC(=O)OCc4ccccc4)[C@@H]3CC[C@H]2C1=O	-0.169	0.216 (inactive)	-0.484 (inactive)	-0.111 (inactive)	-0.413 (inactive)	-0.168 (inactive)	0.223 (inactive)	0.342 (inactive)	-0.376	-0.102
CCOC(=O)[C@H](Cc1ccccc1)NC(=O)CCC1CC(OC(=O)NCc2cccc3ccccc23)CC2(CCCC(COC(=O)NCc3ccc4c(c3)OCO4)O2)O1 (stereo not given in full)	-0.0973	-0.552 (inactive)	-0.082 (inactive)	-0.929 (inactive)	-0.373 (inactive)	-0.131 (inactive)	1.56 (inactive)	1.41 (inactive)	0.922	-0.209
CC(C)=NOC[C@@H](O)[C@H]1O[C@@H]2OC(C)(C)O[C@@H]2[C@H]1O	-0.831	-0.0545 (inactive)	-0.369 (inactive)	0.759 (inactive)	-0.443 (inactive)	0.0762 (inactive)	0.757 (inactive)	0.704 (inactive)	-0.686	-0.389
CCOC(=O)[C@H](CC(C)C)NC(=O)CCC1CC(OC(=O)NCc2ccc3c(c2)OCO3)CC2(CCCC(COC(=O)NCCc3ccccc3OC)O2)O1 (stereo not given in full)	0.686	0.594 (inactive)	-0.0143 (inactive)	-0.445 (inactive)	0.614 (inactive)	-0.173 (inactive)	-0.163 (inactive)	-1.02 (inactive)	0.512	-0.102
CCN1C(=O)[C@H]2[C@H]3[C@H](O)[C@H](O)CC(=NO[C@H](C)c4cn([C@H](CO)Cc5ccccc5)nn4)[C@@H]3CC[C@H]2C1=O	-0.948	0.0722 (inactive)	-1.37 (inactive)	-0.613 (inactive)	0.359 (inactive)	-0.141 (inactive)	1.44 (inactive)	0.829 (inactive)	-1.46	0.0178
CCOC(=O)[C@H](Cc1ccccc1)NC(=O)CCC1CC(OC(=O)NCc2ccc3c(c2)OCO3)CC2(CCCC(COC(=O)NCCc3ccc(Cl)cc3)O2)O1 (stereo not given in full)	-0.202	-0.65 (inactive)	0.366 (inactive)	-1.47 (inactive)	0.769 (inactive)	-1.72 (inactive)	-0.226 (inactive)	-0.756 (inactive)	-0.759	-0.133
CCOC(=O)[C@H](CC(C)C)NC(=O)CCC1CC(OC(=O)NCCc2ccc(F)cc2)CC2(CCCC(COC(=O)NCc3cccc4ccccc34)O2)O1 (stereo not given in full)	0.682	-1.9 (inactive)	1.28 (inactive)	0.0103 (inactive)	0.168 (inactive)	-0.186 (inactive)	0.424 (inactive)	-0.435 (inactive)	1.3	-0.0939

— PubChem BioAssay
